Data reported in PubChem BioAssay (Tox21).
Results filed as inconclusive are left out. The source made the active and inactive calls. Unless noted, calls follow the shape of the dose curve; as a rule, active = well fitted curve in the direction sought with a large enough effect in the repeat runs; inconclusive = weak or mixed curves; inactive = no such curve, though single readings can be large; an effect the other way counts as inactive or inconclusive.

Tests used:
[1] = A CellTox Green Cytotoxicity Assay to monitor cytotoxicity in HepG2 cells - 0 hour (AID 1224882); also: nearly all actives have a fitted effect of over 35% in size
Summary of the method: (§1)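 Measurements at 0, 8, 16, 24, 32 and 40 h of treatment captured CellTox Green fluorescence in HepG2 cells that had been co-plated with reagent and preincubated 5 h at 37 C/5% CO2.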

[2] = A CellTox Green Cytotoxicity Assay to monitor cytotoxicity in HepG2 cells - 32 hour (AID 1224883); also: nearly all actives have a fitted effect of over 50% in size
Summary of the method: as §1

[3] = A CellTox Green Cytotoxicity Assay to monitor cytotoxicity in HEK293 cells - 8 hour (AID 1224884); also: nearly all actives have a fitted effect of over 35% in size
Summary of the method: (§2)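 Tox21 screen in HEK293: membrane-impermeant cyanine dye fluoresces on binding dead-cell DNA; compound pinned 5 h post-seeding, plates held at 37 C, signal read repeatedly through 40 h.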

[4] = qHTS RealTime-Glo MT Cell Viability Assay in HepG2 cells - 16 hour (AID 1224885); also: nearly all actives have a fitted effect of over 50% in size
Summary of the method: (§3)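 HepG2 suspension premixed with RealTime-Glo reagents is plated at 600 cells per well and left 5 h at 37 C/5% CO2. Compounds in DMSO then go in, and bioluminescence reflecting viable cell number is recorded over 40 h.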

[5] = qHTS RealTime-Glo MT Cell Viability Assay in HEK293 cells - 24 hour (AID 1224886); also: top concentration of the series differs between compounds; nearly all actives have a fitted effect of over 50% in size
Summary of the method: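 Reads taken at 0, 8, 16, 24, 32 and 40 h from the same wells. HEK293 cells (600/well) carried RealTime-Glo reagents from seeding, with compound added after a 5 h settle at 37 C.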

[6] = qHTS RealTime-Glo MT Cell Viability Assay in HEK293 cells - 8 hour (AID 1224887); also: top concentration of the series differs between compounds; nearly all actives have a fitted effect of over 50% in size
Summary of the method: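 HEK293 + NanoLuc + prosubstrate, 600 cells/well; 5 h, 37 C/5% CO2; compound 23 nL in DMSO by pintool; 37 C; luminescence read at 0, 8, 16, 24, 32 and 40 h time points.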

[7] = A CellTox Green Cytotoxicity Assay to monitor cytotoxicity in HEK293 cells - 16 hour (AID 1224888); also: nearly all actives have a fitted effect of over 35% in size
Summary of the method: as §2

[8] = qHTS RealTime-Glo MT Cell Viability Assay in HepG2 cells - 0 hour (AID 1224889); also: nearly all actives have a fitted effect of over 50% in size
Summary of the method: as §3

[9] = A CellTox Green Cytotoxicity Assay to monitor cytotoxicity in HepG2 cells - 8 hour (AID 1224890); also: nearly all actives have a fitted effect of over 45% in size
Summary of the method: as §1

[10] = qHTS assay to identify small molecule antagonists of the estrogen receptor alpha (ER-alpha) signaling pathway using the BG1 cell line in the presence of 0.1 nM 17-beta-estradiol - cell viability counter screen (AID 1259241); also: nearly all actives have a fitted effect of over 40% in size
Summary of the method: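 Viability in VM7Luc4E2 cells after 22 hr compound exposure under 0.1 nM 17beta-estradiol stimulation, by CellTiter-Fluor.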

[11] = qHTS assay to identify small molecule antagonists of the androgen receptor (AR) signaling pathway using the MDA cell line in the presence of 0.5 nM R1881 - cell viability counter screen (AID 1259242); also: nearly all actives have a fitted effect of over 45% in size
Summary of the method: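 Concentration-response screen of compounds for toxicity in MDA-kb2 reporter cells: 16 hr at 37C with 0.5 nM R1881, endpoint live-cell protease fluorescence measured in the reporter wells.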

[12] = target: Androgen receptor (Homo sapiens) (UniProt P10275); experiment: qHTS assay to identify small molecule antagonists of the androgen receptor (AR) signaling pathway using the MDA cell line in the presence of 0.5 nM R1881 (AID 1259243); also: nearly all actives have a fitted effect of over 50% in size; also: potency is read from the fitted curve at half-maximal effect
Chain of Androgen receptor (Homo sapiens) (P10275 whole entry, looked up): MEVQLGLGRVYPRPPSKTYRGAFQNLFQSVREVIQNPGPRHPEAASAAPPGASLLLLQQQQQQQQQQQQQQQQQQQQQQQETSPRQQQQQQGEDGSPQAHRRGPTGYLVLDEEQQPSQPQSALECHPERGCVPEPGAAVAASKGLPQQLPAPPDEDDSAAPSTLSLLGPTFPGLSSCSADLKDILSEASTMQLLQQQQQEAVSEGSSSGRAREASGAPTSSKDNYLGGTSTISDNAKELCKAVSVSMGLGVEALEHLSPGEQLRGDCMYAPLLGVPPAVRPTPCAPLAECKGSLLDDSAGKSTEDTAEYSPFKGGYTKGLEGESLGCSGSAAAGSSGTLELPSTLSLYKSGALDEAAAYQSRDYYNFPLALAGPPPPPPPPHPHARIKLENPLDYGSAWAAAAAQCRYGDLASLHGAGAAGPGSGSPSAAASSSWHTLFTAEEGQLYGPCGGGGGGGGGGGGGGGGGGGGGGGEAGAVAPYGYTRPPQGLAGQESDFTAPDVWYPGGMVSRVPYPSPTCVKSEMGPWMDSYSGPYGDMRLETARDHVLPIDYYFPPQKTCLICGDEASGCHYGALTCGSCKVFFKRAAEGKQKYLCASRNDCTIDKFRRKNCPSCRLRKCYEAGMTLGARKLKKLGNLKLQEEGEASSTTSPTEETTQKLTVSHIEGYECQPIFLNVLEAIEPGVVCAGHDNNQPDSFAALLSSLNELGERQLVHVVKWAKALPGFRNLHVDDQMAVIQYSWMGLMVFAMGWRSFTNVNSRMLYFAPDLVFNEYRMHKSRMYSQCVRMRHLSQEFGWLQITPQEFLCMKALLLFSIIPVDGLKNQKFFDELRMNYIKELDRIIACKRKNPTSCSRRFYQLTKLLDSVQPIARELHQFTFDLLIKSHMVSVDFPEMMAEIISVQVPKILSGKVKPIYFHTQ
Summary of the method: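 With R1881 held at 0.5 nM (final), compound effects on MMTV-luciferase expression in MDA-kb2 cells were scored by luminescence after a 16 hr, 37C incubation.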

[13] = qHTS assay to identify small molecule HDAC inhibitors - cell viability counter screen (AID 1259365)
Summary of the method: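 Cytotoxicity was gauged in wild-type HCT-116 cells after a brief 2hr treatment with DMSO-dissolved compounds at 37C and 5% CO2, using CellTiter-Glo luminescence developed for 30min at room temperature.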

[14] = qHTS assay to identify small molecule agonists of the sonic hedgehog signaling (Shh) pathway - cell viability counter screen (AID 1259366); also: nearly all actives have a fitted effect of over 50% in size
Summary of the method: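 Stable Gli1-Luc NIH/3T3 clone, 2,000 cells/well. Compound exposure 24hr at 37C. Read-out: CellTiter-Fluor fluorescence.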

[15] = qHTS assay to identify small molecule antagonists of the sonic hedgehog signaling (Shh) pathway - cell viability counter screen (AID 1259367); also: nearly all actives have a fitted effect of over 55% in size
Summary of the method: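 Fluorescence read-out (CellTiter-Fluor, 1 hr at 37C) taken after 23 hr compound treatment of 3T3 Gli1-Luc cells stimulated with conditioned medium. Cells were seeded at 2,000 per well and pre-incubated 4 hr.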

[16] = qHTS assay to identify small molecule agonists of the sonic hedgehog signaling (Shh) pathway (AID 1259368; calls by dose curve;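 also: NIH/3T3-derived 3T3Gli1-Luc cells carrying a stable Gli1-driven firefly luciferase reporter; series mostly up to about 92 µM; nearly all actives have a fitted effect of over 15% in size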)
Summary of the method: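 Hedgehog pathway agonism scored by increased firefly luciferase luminescence in 3T3Gli1-Luc cells treated 24 hr at 37 C; detection used a 30 min room-temperature reagent incubation.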

[17] = target: Estrogen receptor (Homo sapiens) (UniProt P03372); experiment: qHTS assay to identify small molecule antagonists of the estrogen receptor alpha (ER-alpha) signaling pathway using the BG1 cell line in the presence of 0.1 nM 17-beta-estradiol (AID 1259244); also: nearly all actives have a fitted effect of over 50% in size
Chain of Estrogen receptor (Homo sapiens) (P03372 whole entry, looked up): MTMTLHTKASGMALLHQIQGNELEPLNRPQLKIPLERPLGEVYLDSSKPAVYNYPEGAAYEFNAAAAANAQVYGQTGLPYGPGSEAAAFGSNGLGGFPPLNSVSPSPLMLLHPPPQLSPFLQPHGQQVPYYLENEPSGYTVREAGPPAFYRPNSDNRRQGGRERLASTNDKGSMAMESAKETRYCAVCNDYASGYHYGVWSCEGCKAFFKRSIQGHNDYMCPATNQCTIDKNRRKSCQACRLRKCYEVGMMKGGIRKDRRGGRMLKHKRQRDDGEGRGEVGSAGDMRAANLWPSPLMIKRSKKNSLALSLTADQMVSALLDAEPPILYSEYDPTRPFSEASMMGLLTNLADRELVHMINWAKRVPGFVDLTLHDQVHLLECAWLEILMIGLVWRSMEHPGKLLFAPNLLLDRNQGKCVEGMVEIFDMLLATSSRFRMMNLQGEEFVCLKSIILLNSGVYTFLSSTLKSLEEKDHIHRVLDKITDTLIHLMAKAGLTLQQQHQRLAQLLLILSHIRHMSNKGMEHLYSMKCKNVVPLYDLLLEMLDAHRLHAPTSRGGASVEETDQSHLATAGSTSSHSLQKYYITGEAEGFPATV
Summary of the method: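 Compounds were tested against 0.1 nM (final) 17beta-estradiol in VM7Luc4E2 cells, which express full-length ER-alpha and an ERE-luciferase reporter; luminescence was recorded following 22 h exposure.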

[18] = qHTS assay to identify small molecule phospholipidosis (PLD) inducers (AID 1259344; active = well fitted curve in the direction sought with a large enough effect; an effect the other way counts as inactive or inconclusive)
Summary of the method: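 Read-out is LipidTOX Red fluorescence (ex 595/em 615) imaged in HepG2 cells after 24 h compound exposure at 37 C, with Hoechst nuclear counterstain (ex 352/em 461) allowing per-cell normalisation.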

[19] = qHTS assay to identify small molecule HDAC inhibitors (AID 1259364);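 also: wild-type HCT-116 cells with endogenous class I/II HDAC activity; top concentration of the series differs between compounds; nearly all actives have a fitted effect of over 45% in size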
Summary of the method: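 Screening used wild-type human colon HCT-116 cells incubated overnight, dosed with compounds for 2 hours, and assayed with a homogeneous luminogenic HDAC I/II reagent for 30 minutes at room temperature.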

[20] = qHTS assay to identify small molecule antagonists of the sonic hedgehog signaling (Shh) pathway (AID 1259369; calls by dose curve; also: nearly all actives have a fitted effect of over 45% in size)
Summary of the method: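 NIH/3T3 stable Gli1-Luc clone, 2,000 cells/well, 4hr settle; cpd + conditioned medium 24hr; Luc reagent 30min RT; luminescence.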
% is scaled to controls: 0 for no effect and ±100 for the full control effect.

Cc1ccc(-c2ccccc2C#N)cc1
active: Potency [12] 11.9 µM
inactive: Potency [1] | Potency [2] | outcome [3] | outcome [4] | Potency [5] | Potency [6] | outcome [7] | Potency [8] | outcome [9] | outcome [10] | outcome [11] | outcome [13] | Potency [14] | Potency [15] | outcome [16]

C[C@H]1C[C@H]2[C@@H]3CCC4=CC(=O)C=C[C@]4(C)[C@H]3C(=O)C[C@]2(C)[C@@]1(O)C(=O)CO
inactive: Potency [1] | Potency [2] | outcome [3] | outcome [4] | Potency [5] | Potency [6] | outcome [7] | Potency [8] | outcome [9] | outcome [10] | outcome [11] | outcome [17] | PLD induction [18] 2.13% [at 7.66 µM] | Potency [19] | outcome [13] | Potency [14] | Potency [15] | outcome [16] | Potency [20]

CC(=O)NC(=O)c1ccccc1O
inactive: Potency [1] | Potency [2] | outcome [3] | outcome [4] | Potency [5] | Potency [6] | outcome [7] | Potency [8] | outcome [9] | outcome [10] | outcome [11] | outcome [17] | outcome [18] | outcome [13] | Potency [14] | Potency [15] | outcome [16] | Potency [20]

CCOC(=O)C(=O)CCCCCCl
inactive: Potency [1] | Potency [2] | outcome [3] | outcome [4] | Potency [5] | Potency [6] | outcome [7] | Potency [8] | outcome [9] | outcome [10] | outcome [11] | Potency [12] | outcome [17] | Potency [19] | outcome [13] | Potency [14] | Potency [15] | outcome [16] | Potency [20]

FB(F)F
inactive: Potency [1] | Potency [2] | outcome [3] | outcome [4] | Potency [5] | Potency [6] | outcome [7] | Potency [8] | outcome [9] | outcome [10] | outcome [11] | outcome [17] | Potency [19] | outcome [13] | Potency [14] | Potency [15] | outcome [16] | Potency [20]

CCNS(=O)(=O)c1ccc(C)cc1
inactive: Potency [1] | Potency [2] | outcome [3] | outcome [4] | Potency [5] | Potency [6] | outcome [7] | Potency [8] | outcome [9] | outcome [10] | outcome [11] | outcome [17] | Potency [19] | outcome [13] | Potency [14] | Potency [15] | outcome [16] | Potency [20]

C=C(C)C(=O)OCC(O)CO (configuration not stated)
inactive: Potency [1] | Potency [2] | outcome [3] | outcome [4] | Potency [5] | Potency [6] | outcome [7] | Potency [8] | outcome [9] | outcome [10] | outcome [11] | Potency [12] | Potency [19] | outcome [13] | Potency [14] | Potency [15] | outcome [16]

CO[Si](C)(OC)c1ccccc1
inactive: Potency [1] | Potency [2] | outcome [3] | outcome [4] | Potency [5] | Potency [6] | outcome [7] | Potency [8] | outcome [9] | outcome [10] | outcome [11] | outcome [17] | Potency [19] | outcome [13] | Potency [14] | Potency [15] | outcome [16] | Potency [20]

COCCOC[C@H](CC1(C(=O)NC2CCC(C(=O)O)CC2)CCCC1)C(=O)Oc1ccc2c(c1)CCC2 (some centres not stated)
inactive: Potency [1] | Potency [2] | outcome [3] | outcome [4] | Potency [5] | Potency [6] | outcome [7] | Potency [8] | outcome [9] | outcome [10] | outcome [11] | Potency [12] | outcome [17] | Potency [19] | outcome [13] | outcome [16] | Potency [20]

CC1(C)OC[C@@H](COC(=O)CCc2ccc(OC[C@@H](O)CNCCNC(=O)N3CCOCC3)cc2)O1
inactive: Potency [1] | Potency [2] | outcome [3] | outcome [4] | Potency [5] | Potency [6] | outcome [7] | Potency [8] | outcome [9] | outcome [10] | outcome [11] | Potency [12] | outcome [17] | outcome [18] | outcome [13] | Potency [14] | Potency [15] | outcome [16] | Potency [20]

CC1=NN(c2cccc(S(=O)(=O)O)c2)C(=O)C1
inactive: Potency [1] | Potency [2] | outcome [3] | outcome [4] | Potency [5] | Potency [6] | outcome [7] | Potency [8] | outcome [9] | outcome [10] | outcome [11] | Potency [12] | Potency [19] | outcome [13] | Potency [14] | Potency [15] | outcome [16] | Potency [20]

CC(N)C12CC3CC(CC(C3)C1)C2 (configuration not stated)
inactive: Potency [1] | Potency [2] | outcome [3] | outcome [4] | Potency [5] | Potency [6] | outcome [7] | Potency [8] | outcome [9] | outcome [10] | outcome [11] | outcome [17] | outcome [18] | Potency [19] | outcome [13] | Potency [15] | outcome [16]

CCCCCCCC1CCCC1=O (configuration not stated)
inactive: Potency [1] | Potency [2] | outcome [3] | outcome [4] | Potency [5] | Potency [6] | outcome [7] | Potency [8] | outcome [9] | outcome [10] | outcome [11] | Potency [12] | outcome [17] | Potency [19] | outcome [13] | Potency [14] | Potency [15] | outcome [16] | Potency [20]

CN(C)C(=O)Oc1cccc([N+](C)(C)C)c1
inactive: Potency [1] | Potency [2] | outcome [3] | outcome [4] | Potency [5] | Potency [6] | outcome [7] | Potency [8] | outcome [9] | outcome [10] | outcome [11] | outcome [17] | outcome [18] | Potency [19] | outcome [13] | Potency [14] | Potency [15] | outcome [16] | Potency [20]
